TGFb SMAD3 inh: inhibitors of TGF-b signaling; Potency, µM (titrated, usually from 46.1 µM), without a hit: top-dose activity, negative = inhibition, hits mostly inhibitors; HepG2 CAGA-GFP TGF-b/SMAD3 reporter, GFP fluorescence, 18 h; TGF-beta stimulated, 500 pg/mL final; AID 588855; actives 1.2% (n = 410,000); further: on the % scale 0 is the no-effect control and ±100 the full control effect; nearly all actives have a fitted effect of over 65% in size
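First, reporter cells (HEPG2 CAGA-GFP) rested 2 h at 37 degrees C. Next, compounds were pinned in and TGF-beta added to 500 pg/mL final. After 18 h, GFP was imaged per cell and summed per well.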
ATXN2 expr inh: inhibitors of ATXN2 expression; HEK-293 ATXN2-luciferase reporter, luminescence, 24 h; Potency, µM (highest dose often 57 µM), inactives show at the highest dose activity change, negative = inhibition, hits mostly inhibitors; actives 0.72% (n = 360,000); AID 1745845; further: on the % scale 0 is the no-effect control and ±100 the full control effect; nearly all actives have a fitted effect of over 55% in size
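ATXN2-luciferase reporter cells (luciferase flanked by upstream and downstream ATXN2 gene portions) were treated 24 h at 37 °C with compounds at up to 57 uM. SteadyGlo luminescence gave expression; GF-AFC fluorescence gave viability.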
GLP-1R inv ag: acts as inverse agonist at human GLP-1 receptor; Potency, µM (series often up to 38.3 µM), for the others: top-dose activity change, negative = inhibition, most hits filed as inhibitors; AID 624417; HEK293 GLP-1R CRE-luciferase, luminescence, 24 h; GLP-1R form is constitutively active; P43220; actives 1.6% (n = 410,000); further: on the % scale 0 is the no-effect control and ±100 the full control effect; nearly all actives have a fitted effect of over 55% in size
Target sequence (P43220 whole entry, looked up): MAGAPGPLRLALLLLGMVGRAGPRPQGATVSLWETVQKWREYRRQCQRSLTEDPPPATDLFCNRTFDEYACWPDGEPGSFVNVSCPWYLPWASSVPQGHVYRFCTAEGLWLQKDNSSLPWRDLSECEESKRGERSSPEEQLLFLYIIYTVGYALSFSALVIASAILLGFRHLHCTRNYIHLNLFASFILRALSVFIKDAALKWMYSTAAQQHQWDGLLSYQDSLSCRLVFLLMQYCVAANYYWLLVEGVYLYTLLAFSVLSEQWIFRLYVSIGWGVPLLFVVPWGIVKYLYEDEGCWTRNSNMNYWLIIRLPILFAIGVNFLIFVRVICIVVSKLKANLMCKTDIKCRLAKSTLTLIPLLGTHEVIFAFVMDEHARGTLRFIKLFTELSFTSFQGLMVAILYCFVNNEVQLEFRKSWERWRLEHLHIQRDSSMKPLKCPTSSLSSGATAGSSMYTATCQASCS
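Using stably transfected HEK293 (constitutively active GLP-1R, cAMP-luciferase reporter), compounds were incubated 24 hr and luciferase measured by luminescence.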
S2 tox: viability counter-screen for ATXN expression inhibitors. S2 cells (HEK-293 line with an ATXN2-luciferase reporter) viability, CellTiter-Fluor protease fluorescence, 24 h. Potency, µM (series often up to 56.7 µM), hits mostly cytotoxic. actives 0.49% (n = 400,000); further: nearly all actives have a fitted effect of over 40% in size
HepG2 tox-1: counter-screen for TGF-b inhibitors: cytotoxicity in HepG2 cells. AID 588856. Potency, µM (titrated, usually from 46.1 µM), for inactives: at the top dose activity change, negative = cytotoxicity, usual class: cytotoxic. HepG2 CAGA-GFP viability, ATP luminescence, 18 h. actives 0.76% (n = 410,000)
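HepG2 CAGA-GFP cells (1000/well, DMEM with 1% FBS) received compound, then TGF-beta at 500 pg/mL final, and were incubated 18 hours at 37 degrees C. Viability was read by CellTiter-Glo luminescence. Media-only wells were set as complete cell-killing and DMSO as no toxicity.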
GLP1R ag: GLP-1 receptor (human) agonism; Potency, µM (series often up to 45.6 µM), for inactives: at the highest dose activation, actives largely listed as activators; HEK293 GLP-1R CRE-luciferase, luminescence, 4-6 h; cells express a hypersensitive GLP-1R form; actives 0.007% (n = 380,000); P43220; further: % of control where 0% means no effect
TGFb confirm: TGF-b pathway inhibition, cherry-pick retest; shares compounds with TGFb SMAD3 inh; HepG2 CAGA-GFP TGF-b reporter, GFP fluorescence, 18 h; cells stimulated with TGF-beta, 500 pg/mL; actives 63% (n = 1,600); Potency, µM (doses to about 46.1 µM), for inactives: top-dose activity, negative = inhibition, actives largely listed as inhibitors; further: on the % scale 0 is the no-effect control and ±100 the full control effect; nearly all actives have a fitted effect of over 65% in size
HepG2 tox-2: counter-screen for TGF-b inhibitors: cytotoxicity in HepG2 cells. HepG2 CAGA-GFP viability, ATP luminescence, 18 h; cells stimulated with TGF-beta, 500 pg/mL. Potency, µM (highest dose often 46.1 µM), for the others: top-dose activity, negative = cytotoxicity, hits mostly inhibitors. shares compounds with TGFb SMAD3 inh. actives 27% (n = 1,600); further: on the % scale 0 is the no-effect control and ±100 the full control effect; nearly all actives have a fitted effect of over 70% in size
TGFb CCL64 inh: TGF-b inhibition, CCL64 orthogonal assay | shares compounds with TGFb SMAD3 inh | CCL64 CAGA-GFP reporter, TGF-b stimulated, GFP fluorescence, 18 h | Potency, µM (series often up to 46.1 µM), without a hit: top-dose activity, negative = inhibition, usual class: inhibitors | actives 41% (n = 1,600) | AID 720536; further: nearly all actives have a fitted effect of over 65% in size
TGFb COP inh: validation of TGF-b inhibitors in HepG2 COP promoter reporter; shares compounds with TGFb SMAD3 inh; Potency, µM (top dose mostly 46.1 µM), without a hit: at the highest dose activity, negative = inhibition, hits mostly inhibitors; AID 720537; HepG2 COP-GFP TGF-b reporter, GFP fluorescence, 18 h; cells stimulated by added recombinant TGF-beta; actives 3% (n = 1,600); further: nearly all actives have a fitted effect of over 70% in size
* = called active by the depositor; i = inactive; ? = inconclusive; . = no result shown; ! = a repeat was not active. A selection: hits, their analogues and other compounds. The true share with any hit is near 3.7%. The call rests on the fitted dose curve; in most records, active means well fitted curve in the direction sought with a large enough effect; inconclusive means small, poorly fitted or top-dose-only effect, or another doubt; inactive means no such curve, though single readings can be large; an effect the other way counts as inactive or inconclusive. Potency means the concentration at half of the fitted maximal effect.

SMILES	TGFb SMAD3 inh	ATXN2 expr inh	GLP-1R inv ag	S2 tox	HepG2 tox-1	GLP1R ag	TGFb confirm	HepG2 tox-2	TGFb CCL64 inh	TGFb COP inh
O=C(NCc1ccc2c(c1)OCO2)c1nc(S(=O)(=O)Cc2ccccc2)ncc1Cl	10µM*	?	?	?	-144%	-4%	2.3µM*	3.7µM*	2.6µM*	23µM*
CCOc1ccc(-n2cc(C(=O)c3cc(Cl)ccc3O)cc(C#N)c2=O)cc1	13µM*	-27%	-22%	.	-22%	7%	-81%	?	?	53%
C[C@@H]1CN([C@H](C)CO)C(=O)c2cc(NC(=O)Cc3ccccc3)ccc2O[C@H]1CN(C)Cc1ccc(Oc2ccccc2)cc1	11µM*	?	?	?	-25%	3%	?	?	16µM*	83%
O=c1c(Cc2ccc(Cl)cc2Cl)c(O)ccn1Cc1ccc(Cl)cc1	11µM*	-12%	?	i	1%	-12%	?	?	?	24%
CC[N+]1(CC(=O)c2ccc(I)cc2)CCCCC1	-2%	.	.	.	3%	.	.	.	.	.
CCOC(=O)CCC(=O)Nc1ccc(S(=O)(=O)N2CCc3ccccc32)cc1	-3%	0%	9%	i	2%	-3%	.	.	.	.
Cc1ccc2c(CN(Cc3ccccc3)Cc3ccccc3)cc(=O)oc2c1	?	-1%	?	i	-32%	0%	.	.	.	.
CN(C)CCNC(C(=O)Nc1cc(Cl)cc(Cl)c1)c1ccccc1 (stereo not drawn)	?	-12%	?	i	0%	6%	.	.	.	.
CCc1nc(Nc2ccncc2)c2oc3ccccc3c2n1	?	?	?	?	-14%	-3%	12µM*	?	?	22%
O=C(Nc1ccc(C(F)(F)F)cc1)N1CCN(c2ccnc3cc(Cl)ccc23)CC1	11µM*	?	?	?	19%	3%	23µM*	?	?	73%
O=C(c1cc(-c2ccccc2Cl)nc2ccc(Br)cc12)N1CCN(c2ccccn2)CC1	?	?	?	?	-27%	3%	-30%	?	?	11%
COc1ccccc1C(=O)Nc1ccccc1SCc1cc(=O)c2ccccc2[nH]1	7%	-3%	16%	?	-7%	.	.	.	.	.
C[C@H](NC(=O)c1nc[nH]c1C(=O)NCCCCCNC(=O)OC(C)(C)C)C(=O)OC(C)(C)C	?	-27%	-8%	?	-31%	-1%	-11%	-3%	?	-1%
Cc1ccc2oc(C(=O)N(Cc3ccccc3)C3CCS(=O)(=O)C3)c(C)c2c1 (stereo not drawn)	3%	0%	?	i	-12%	21%	.	.	.	.
O=C1CS(=O)(=O)N(Cc2ccccc2F)c2ccc(Br)cc21	13µM*	4%	?	i	-24%	1%	?	?	?	38%
CCOc1ccccc1CNC(=O)c1ccc(Sc2ccc(Cl)cc2)c(NC(C)=O)c1	?	2%	?	i	-1%	-2%	?	-26%	?	-3%
O=C(c1ccc2c3c(cccc13)CC2)C1CCCN(Cc2ccncc2)C1 (stereo not drawn)	7.9µM*	.	?	i	-44%	12%	-29%	?	?	24%
O=C1C=CC2(C=C1)O[C@H](Cc1ccccc1)[C@@H](Cc1ccccc1)O2	4.5µM*	?	?	3µM*	-120%	-36%	3.3µM*	6.5µM*	1µM*	?
CC1CN(C)C(C)CC1OC(=O)C(c1ccccc1)c1ccccc1 (stereo not drawn)	-29%	-22%	?	i	-40%	5%	.	.	.	.
CC(=O)c1cccc(NC(c2ccc(F)cc2)c2nnc(-c3ccccc3)o2)c1 (stereo not drawn)	5%	?	?	i	-3%	-7%	.	.	.	.
O=C(Nc1ccc([N+](=O)[O-])cc1)Nc1ccc(OC(F)F)c(Cl)c1	4.5µM*	13µM*	3.5µM*	.	13µM*	-8%	13µM*	5.8µM*	3.7µM*	?
COC(=O)C[C@H]1c2ccccc2S(=O)(=O)N1c1cccc(OC)c1	4%	6%	6%	?	-2%	2%	.	.	.	.
Nc1cc2[nH]c(=O)c3ccccc3c2cc1Br	0.32µM*	1%	35%	i	-21%	-6%	?	1.5µM*	7%	59%
CCc1c2c(nc3ccc4c(c13)OCCO4)-c1nc3ccccc3c(=O)n1C2	2%	.	.	.	-31%	.	.	.	.	.
O=C(Oc1c(CN2CCOCC2)cc(Cl)c2cccnc12)c1ccccc1Br	3.2µM*	.	?	?	-136%	7%	-11%	?	?	1%
CC(=O)Nc1ccc2nc(NC(=O)c3ccc([N+](=O)[O-])o3)sc2c1	5µM*	3%	70%	i	0%	5%	1.8µM*	21µM*	?	21%
O=C(c1ccco1)N1CCCC(c2nc(-c3ccc(S(=O)(=O)NCc4ccccc4)cc3)no2)C1 (stereo not drawn)	?	28µM*	-18%	?	-69%	-15%	15µM*	?	-22%	41%
Oc1ccc(C[C@H]2CNC(=S)N2CC2CCCN2C[C@H](Cc2ccc(O)cc2)N2C[C@H](Cc3ccc(O)cc3)N(CC3CCCCC3)C2=S)cc1 (stereo partly drawn)	10µM*	0%	?	?	-23%	-3%	5.2µM*	12µM*	5.8µM*	?
